High-throughput results (PubChem BioAssay)
GALK inh – blocks human galactokinase activity. Purified GALK, Kinase-Glo residual ATP luminescence. 270,000 tested, 0.007% active. Potency, µM (titrated, usually from 57.5 µM), actives largely listed as inhibitors. AID 1868
Target sequence (P51570 whole entry, looked up): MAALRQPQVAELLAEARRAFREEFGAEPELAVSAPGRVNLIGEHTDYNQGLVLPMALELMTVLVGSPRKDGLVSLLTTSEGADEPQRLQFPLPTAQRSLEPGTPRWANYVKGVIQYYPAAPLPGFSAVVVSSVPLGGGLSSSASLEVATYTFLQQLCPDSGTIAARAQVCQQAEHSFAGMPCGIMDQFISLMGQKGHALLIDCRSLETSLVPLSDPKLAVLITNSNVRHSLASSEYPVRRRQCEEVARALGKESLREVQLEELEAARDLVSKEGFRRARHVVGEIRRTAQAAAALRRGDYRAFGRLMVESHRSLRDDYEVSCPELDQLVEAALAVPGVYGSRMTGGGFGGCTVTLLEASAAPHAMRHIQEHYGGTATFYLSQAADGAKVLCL
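ATP-depletion format; final 35 uM ATP, 100 uM D-galactose, 5 nM enzyme; pH 8.0 HEPES/Mg2+ buffer; 60 min RT; luminescence read 10 min after detection reagent.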
Coupling enz – inhibits coupling enzyme system, counter-screen for aldolase hits; AID 2472; activity change, negative = inhibition, % at 58.2 µM, hits read low; coupling enzyme system counterscreen, AmpLite Red fluorescence; 290,000 tested, 0.67% active; in the data active means activity change below about -30%
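Compounds tested against the coupling enzymes alone at 57.5 uM final; readout was AmpLite Red fluorescence (525/598 nm) after 20 min at RT.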
rTrxR1 inhibitor – inhibitors of rat thioredoxin reductase 1; Potency, µM (doses to about 114 µM), hits mostly inhibitors; O89049; AID 588453; 390,000 tested, 1% active; recombinant rTrxR1, NADPH fluorescence consumption, selenite substrate; further: nearly all actives have a fitted effect of over 65% in size
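Rat TrxR1 (90 nM in the dispensed reagent) was pre-reduced with 400 uM NADPH for 5 min at room temperature, then incubated with compound for 15 min. After 400 uM selenite was added, NADPH fluorescence (Ex 340/Em 450 nm) was followed for 8 min.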
VP16 counter – Gal4-VP16 reporter inhibition counter-screen; Drosophila S2 Gal4-VP16 UAS-luciferase, luminescence, 20 h; Potency, µM (top dose mostly 53.6 µM), hits mostly inhibitors; 310,000 tested, 3.5% active; AID 2546;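 further: Gal4-VP16 expression switched on by copper sulfate through the metallothionein promoter; nearly all actives have a fitted effect of over 50% in size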
TrxR1 substrate – rat thioredoxin reductase 1 substrate activity. purified TrxR1 substrate turnover, NADPH consumption readout. Potency, µM (series often up to 114 µM). 390,000 tested, 0.01% active; further: nearly all actives have a fitted effect of over 50% in size
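Rat TrxR1, dispensed at 90 nM, was prereduced with 400 uM NADPH (final) for 5 min at ~22 deg C, then incubated with compound 15 min before 400 uM selenite. A first-read NADPH fluorescence drop versus no-compound background flagged substrates.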
RORgamma inh – ROR gamma (mouse) transcription inhibition; Drosophila S2 Gal4-RORgamma UAS-luciferase reporter, 20 h; 310,000 tested, 5.4% active; P51450; Potency, µM (series often up to 53.6 µM), most hits filed as inhibitors; further: nearly all actives have a fitted effect of over 60% in size
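Luminescence from a UAS-regulated Photinus luciferase reporter in stably transfected Drosophila Schneider cells is measured; decreased signal marks ROR gamma inhibition. Fusion expression is induced by 700 uM copper sulfate for 20 hr.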
Each line names hits and unclear results; the compound was inactive in the other large screens; ! = a repeat was not active. Only some compounds are listed: those with a hit (about 5.9% of all), similar ones and a draw of the others. Unless noted, the call rests on the fitted dose curve; in most records, active means well fitted curve in the direction sought with a large enough effect; inconclusive means small, poorly fitted or top-dose-only effect, or another doubt; inactive means no such curve, though single readings can be large; an effect the other way counts as inactive or inconclusive.

N/C(=N\NC(=O)c1ccccc1Cl)c1cc2ccccc2oc1=O	rTrxR1 inhibitor inconclusive, VP16 counter inconclusive, RORgamma inh 14µM
NC(=O)c1oc2ccccc2c1NC(=O)C1COc2ccccc2O1 (stereo not given)	VP16 counter inconclusive
CC1=C(C(=O)OCc2ccccc2)C(c2ccccc2Cl)NC(=O)N1CCCCCC(=O)O (stereo not given)	RORgamma inh 1.8µM (no result: GALK inh)
O=C(NCC(c1cccs1)N1CCOCC1)c1cc(=O)[nH]c2ccccc12 (stereo not given)	none (no result: GALK inh, Coupling enz, VP16 counter, RORgamma inh)
O=C(COC(=O)CCOc1ccccc1)NCc1ccco1	none
CC(=O)Nc1ccc(/C(C)=N/Nc2nc(N3CCOCC3)nc(N3CCOCC3)n2)cc1	none
Cc1cc(NC(=O)CSc2cc(Cl)ccc2Cl)n(-c2ccccc2)n1	none
O=C1NCCCC2c3c(cc(Br)c(O)c3Br)OC12N1CCOCC1 (stereo not given)	rTrxR1 inhibitor 15.8µM
C=CCNC(=S)NNC(=O)c1ccc([N+](=O)[O-])cc1	VP16 counter inconclusive
CCOC(=O)c1sc(N(Cc2ccccc2)C(=O)COC(=O)c2ccc(O)cc2)nc1C	VP16 counter inconclusive, RORgamma inh inconclusive
NC(=S)N=Nc1c(O)[nH]c2ccc(F)cc12	VP16 counter inconclusive, RORgamma inh 4.5µM (no result: GALK inh)
O=C(CC1SC(N2CCCC2)=NC1=O)Nc1ccc(C(=O)Nc2ccccc2)cc1 (stereo not given)	none (no result: GALK inh, Coupling enz, VP16 counter, RORgamma inh)
COc1ccccc1C1C2=C(N=C3SCC(=O)N31)c1ccccc1CC2 (stereo not given)	RORgamma inh 11.2µM
CS(=O)(=O)Nc1nc2n(n1)C(c1ccc(F)cc1)CC(c1ccccc1)N2 (stereo not given)	none (no result: GALK inh)
COc1ccc(-n2c(C)nc3c(cnn3-c3ccc(C)cc3)c2=O)cc1	none
CC1CCN(S(=O)(=O)c2cc3c4c(c2)CC(=O)N4CCC3)CC1	none (no result: GALK inh, Coupling enz, VP16 counter, RORgamma inh)
c1ccc(Nc2ncnc3ccc(-c4ccc5c(c4)OCO5)cc23)cc1	RORgamma inh inconclusive (no result: GALK inh, rTrxR1 inhibitor, TrxR1 substrate)
COc1cc(C2NC(=S)NC(C)=C2C(=O)c2ccccc2)ccc1O (stereo not given)	none
COc1cccc(-n2c(C)c3c(OC)cccc(=O)c3c2C)c1	VP16 counter inconclusive, RORgamma inh 6.31µM
COc1ccc(C(=O)Oc2cc(/C=N/NC(N)=S)ccc2OC)cc1	VP16 counter 22.4µM, RORgamma inh 11.2µM (no result: Coupling enz)
COc1ccccc1/C=C/c1ccc2ccccc2n1	none (no result: GALK inh, Coupling enz, VP16 counter, RORgamma inh)
Cc1ccsc1/C=N/n1c(-c2ccccc2)n[nH]c1=S	none
O=C(NCCc1cccs1)c1ccc(Cl)c(Cl)c1	none
COc1cccc([C@@H]2Oc3ccc(OC)cc3C(=O)[C@H]2O)c1	VP16 counter inconclusive, RORgamma inh 13µM! (no result: GALK inh)
N#C/C(=C(\O)c1cc(Cl)sc1Cl)c1nc2ccccc2[nH]1	VP16 counter inconclusive, RORgamma inh 2.5µM
Cc1ccccc1NC(=S)Nc1ccc(Br)cc1	VP16 counter 11µM, RORgamma inh 11µM
COc1ccc(C(O)(CCN2CCCCC2)C2CCCCC2)cc1 (stereo not given)	rTrxR1 inhibitor 2.8µM
CC1CCc2nc(NC(=O)c3ccco3)sc2C1 (stereo not given)	VP16 counter 4µM, RORgamma inh 2.5µM
COc1cc(NC(=O)c2ccccc2F)ccc1NC(=O)c1cc2ccccc2o1	VP16 counter 13µM, RORgamma inh inconclusive
CC(C(=O)NCc1ccccc1)N(Cc1ccccc1Cl)C(=O)c1snc(C(N)=O)c1N (stereo not given)	none
CN1c2ccccc2-c2nc3ccccc3n2C1c1ccccn1 (stereo not given)	VP16 counter inconclusive, RORgamma inh 4µM
COc1cc(/C=N/NC(=O)c2ccncc2)ccc1OC(=O)c1cccc(Br)c1	none
COc1ccc(C(=O)N/N=C(/C)c2ccc(N3CCCCC3)cc2)cc1	none
CSc1nc(N2CCN(Cc3ccc4c(c3)OCO4)CC2)c2ccccc2n1	none (no result: GALK inh)
O=C(CSc1nnc(NC(=O)C2CCC2)s1)Nc1ccccc1Br	none
C[C@@H](C(=O)NCc1ccc(S(C)(=O)=O)cc1)[C@H]1C[C@]1(C)[C@H](NC(=O)OCc1ccccc1)c1ccccc1	RORgamma inh 8.9µM (no result: GALK inh)
